Key:
Test in all cases: log2 ratio of Biotin-Ahx-Ub-VS probe labelling (fragment/DMSO); higher = less target engagement (more negative = stronger competition), active = hit call of the paper (q ≤ 0.05, log2 ratio ≤ -1)
Conditions in all cases: compound concentration: 200 uM; treatment time: 3 h
[1] = biological target: USP34 (UniProt Q70CQ2)
How it was run: (§1)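 Global-median-normalised Spectronaut label-free quantities were compared by unpaired t-test, and values are average log2 ratios of fragment over vehicle. Only proteins with ≥2 unique peptides were used. HEK293T lysate (495 µg per sample) was treated in triplicate with fragment at 200 µM or vehicle for 3 h and then with Biotin-Ahx-Ub-VS at 0.5 µM final for 1 h. Labelled DUBs were then NeutrAvidin-enriched, digested with LysC and trypsin, and run by diaPASEF LC-MS/MS.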

[2] = biological target: T1, USP36 (UniProt Q9P275)
T1 sequence (whole entry): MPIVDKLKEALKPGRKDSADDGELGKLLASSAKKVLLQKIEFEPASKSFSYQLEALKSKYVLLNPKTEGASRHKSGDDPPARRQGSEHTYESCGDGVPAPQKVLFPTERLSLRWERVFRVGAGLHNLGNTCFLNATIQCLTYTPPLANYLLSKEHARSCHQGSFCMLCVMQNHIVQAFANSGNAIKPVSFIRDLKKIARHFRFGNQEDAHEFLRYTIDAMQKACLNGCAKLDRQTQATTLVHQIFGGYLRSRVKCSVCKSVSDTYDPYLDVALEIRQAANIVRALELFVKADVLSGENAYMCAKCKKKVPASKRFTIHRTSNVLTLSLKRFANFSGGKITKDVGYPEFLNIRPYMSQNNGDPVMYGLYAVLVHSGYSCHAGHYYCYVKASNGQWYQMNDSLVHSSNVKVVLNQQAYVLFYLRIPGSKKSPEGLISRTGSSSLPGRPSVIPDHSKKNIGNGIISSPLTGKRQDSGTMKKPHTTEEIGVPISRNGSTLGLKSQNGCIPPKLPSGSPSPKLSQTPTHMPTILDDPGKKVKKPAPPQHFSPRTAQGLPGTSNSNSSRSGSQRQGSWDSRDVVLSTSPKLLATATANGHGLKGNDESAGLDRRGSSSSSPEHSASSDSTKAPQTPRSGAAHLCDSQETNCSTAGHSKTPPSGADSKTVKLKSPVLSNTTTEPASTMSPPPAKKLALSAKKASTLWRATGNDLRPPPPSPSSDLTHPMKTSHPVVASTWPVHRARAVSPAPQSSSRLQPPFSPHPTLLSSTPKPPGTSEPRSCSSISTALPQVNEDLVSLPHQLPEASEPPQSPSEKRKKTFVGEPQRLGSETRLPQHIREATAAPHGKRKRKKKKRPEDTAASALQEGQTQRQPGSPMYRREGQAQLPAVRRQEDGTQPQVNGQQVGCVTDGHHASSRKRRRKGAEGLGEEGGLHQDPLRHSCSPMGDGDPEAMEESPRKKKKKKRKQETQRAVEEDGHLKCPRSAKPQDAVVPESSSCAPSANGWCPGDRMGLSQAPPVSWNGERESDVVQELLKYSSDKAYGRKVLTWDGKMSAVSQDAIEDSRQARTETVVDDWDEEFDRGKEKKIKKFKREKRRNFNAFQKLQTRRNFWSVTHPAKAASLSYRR
How it was run: as §1

[3] = biological target: T2, USP38 (UniProt Q8NB14)
T2 sequence (whole entry): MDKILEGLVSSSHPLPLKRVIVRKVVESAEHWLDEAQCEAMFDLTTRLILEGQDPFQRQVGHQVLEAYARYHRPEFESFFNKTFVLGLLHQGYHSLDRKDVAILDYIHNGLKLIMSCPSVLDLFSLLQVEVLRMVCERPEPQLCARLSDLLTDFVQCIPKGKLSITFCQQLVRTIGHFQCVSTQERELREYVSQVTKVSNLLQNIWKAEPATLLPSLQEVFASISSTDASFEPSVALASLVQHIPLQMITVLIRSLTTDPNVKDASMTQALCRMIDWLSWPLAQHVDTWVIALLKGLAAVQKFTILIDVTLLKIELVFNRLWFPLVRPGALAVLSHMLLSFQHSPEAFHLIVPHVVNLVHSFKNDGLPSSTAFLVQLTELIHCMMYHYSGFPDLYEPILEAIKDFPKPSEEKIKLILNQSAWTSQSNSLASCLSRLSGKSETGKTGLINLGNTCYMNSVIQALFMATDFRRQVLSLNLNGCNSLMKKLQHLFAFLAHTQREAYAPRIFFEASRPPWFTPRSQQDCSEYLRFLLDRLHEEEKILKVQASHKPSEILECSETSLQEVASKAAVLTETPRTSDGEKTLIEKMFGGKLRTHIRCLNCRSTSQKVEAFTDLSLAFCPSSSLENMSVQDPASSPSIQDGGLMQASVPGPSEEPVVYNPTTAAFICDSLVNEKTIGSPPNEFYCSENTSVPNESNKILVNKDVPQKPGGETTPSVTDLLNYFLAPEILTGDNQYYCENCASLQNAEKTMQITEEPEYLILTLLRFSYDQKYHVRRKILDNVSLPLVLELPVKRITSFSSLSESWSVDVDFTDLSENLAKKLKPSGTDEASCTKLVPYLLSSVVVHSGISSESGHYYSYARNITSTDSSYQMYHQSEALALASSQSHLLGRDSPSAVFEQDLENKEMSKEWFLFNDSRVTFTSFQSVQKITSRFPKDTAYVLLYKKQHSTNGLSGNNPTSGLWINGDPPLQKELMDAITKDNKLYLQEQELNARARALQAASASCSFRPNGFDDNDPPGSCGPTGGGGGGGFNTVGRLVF
How it was run: as §1

[4] = biological target: T3, USP39 (UniProt Q53GS9)
T3 sequence (whole entry): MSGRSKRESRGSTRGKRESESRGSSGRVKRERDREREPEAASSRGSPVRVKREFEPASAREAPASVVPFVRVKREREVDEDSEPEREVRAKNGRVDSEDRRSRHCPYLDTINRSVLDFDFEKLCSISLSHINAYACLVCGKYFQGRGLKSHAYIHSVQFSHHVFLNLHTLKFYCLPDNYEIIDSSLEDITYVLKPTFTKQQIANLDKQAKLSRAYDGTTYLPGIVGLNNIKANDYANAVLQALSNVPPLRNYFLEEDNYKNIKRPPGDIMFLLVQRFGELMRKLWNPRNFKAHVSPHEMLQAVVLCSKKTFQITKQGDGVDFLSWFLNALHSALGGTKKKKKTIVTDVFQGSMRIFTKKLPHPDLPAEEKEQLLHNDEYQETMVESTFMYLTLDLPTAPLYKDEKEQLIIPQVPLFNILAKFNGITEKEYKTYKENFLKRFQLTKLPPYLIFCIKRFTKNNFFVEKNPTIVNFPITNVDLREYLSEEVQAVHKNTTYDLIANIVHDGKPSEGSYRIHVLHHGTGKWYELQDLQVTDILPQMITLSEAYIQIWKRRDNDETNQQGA
How it was run: as §1

[5] = biological target: T4, USP4 (UniProt Q13107)
T4 sequence (whole entry): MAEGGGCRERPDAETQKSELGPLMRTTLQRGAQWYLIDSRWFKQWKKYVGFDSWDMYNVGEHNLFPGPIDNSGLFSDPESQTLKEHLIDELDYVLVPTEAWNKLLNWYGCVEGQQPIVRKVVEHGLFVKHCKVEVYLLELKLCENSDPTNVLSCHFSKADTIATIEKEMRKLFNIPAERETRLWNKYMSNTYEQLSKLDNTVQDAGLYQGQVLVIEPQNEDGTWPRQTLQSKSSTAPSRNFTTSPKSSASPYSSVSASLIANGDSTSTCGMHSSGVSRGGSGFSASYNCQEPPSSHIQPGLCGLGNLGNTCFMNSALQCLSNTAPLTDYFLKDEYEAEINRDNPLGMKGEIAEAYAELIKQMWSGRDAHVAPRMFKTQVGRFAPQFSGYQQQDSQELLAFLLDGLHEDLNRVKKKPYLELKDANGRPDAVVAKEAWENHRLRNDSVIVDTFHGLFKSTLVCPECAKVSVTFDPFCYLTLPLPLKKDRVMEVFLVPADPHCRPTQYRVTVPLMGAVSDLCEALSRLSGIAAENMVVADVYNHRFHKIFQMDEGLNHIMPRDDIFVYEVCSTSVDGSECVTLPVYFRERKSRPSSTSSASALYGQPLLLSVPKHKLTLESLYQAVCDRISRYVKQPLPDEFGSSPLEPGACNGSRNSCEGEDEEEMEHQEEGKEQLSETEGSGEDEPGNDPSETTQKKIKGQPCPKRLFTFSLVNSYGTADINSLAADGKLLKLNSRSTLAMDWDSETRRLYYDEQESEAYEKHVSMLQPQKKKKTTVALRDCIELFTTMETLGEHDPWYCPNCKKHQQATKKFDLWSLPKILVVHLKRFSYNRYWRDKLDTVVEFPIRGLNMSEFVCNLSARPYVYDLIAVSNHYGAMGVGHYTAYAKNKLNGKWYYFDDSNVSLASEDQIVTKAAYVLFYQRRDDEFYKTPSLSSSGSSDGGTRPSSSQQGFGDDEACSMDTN
How it was run: as §1

Measured: log2 ratio of Biotin-Ahx-Ub-VS probe labelling

Sequence of USP34 (Q70CQ2 whole entry, the tested form may be a part): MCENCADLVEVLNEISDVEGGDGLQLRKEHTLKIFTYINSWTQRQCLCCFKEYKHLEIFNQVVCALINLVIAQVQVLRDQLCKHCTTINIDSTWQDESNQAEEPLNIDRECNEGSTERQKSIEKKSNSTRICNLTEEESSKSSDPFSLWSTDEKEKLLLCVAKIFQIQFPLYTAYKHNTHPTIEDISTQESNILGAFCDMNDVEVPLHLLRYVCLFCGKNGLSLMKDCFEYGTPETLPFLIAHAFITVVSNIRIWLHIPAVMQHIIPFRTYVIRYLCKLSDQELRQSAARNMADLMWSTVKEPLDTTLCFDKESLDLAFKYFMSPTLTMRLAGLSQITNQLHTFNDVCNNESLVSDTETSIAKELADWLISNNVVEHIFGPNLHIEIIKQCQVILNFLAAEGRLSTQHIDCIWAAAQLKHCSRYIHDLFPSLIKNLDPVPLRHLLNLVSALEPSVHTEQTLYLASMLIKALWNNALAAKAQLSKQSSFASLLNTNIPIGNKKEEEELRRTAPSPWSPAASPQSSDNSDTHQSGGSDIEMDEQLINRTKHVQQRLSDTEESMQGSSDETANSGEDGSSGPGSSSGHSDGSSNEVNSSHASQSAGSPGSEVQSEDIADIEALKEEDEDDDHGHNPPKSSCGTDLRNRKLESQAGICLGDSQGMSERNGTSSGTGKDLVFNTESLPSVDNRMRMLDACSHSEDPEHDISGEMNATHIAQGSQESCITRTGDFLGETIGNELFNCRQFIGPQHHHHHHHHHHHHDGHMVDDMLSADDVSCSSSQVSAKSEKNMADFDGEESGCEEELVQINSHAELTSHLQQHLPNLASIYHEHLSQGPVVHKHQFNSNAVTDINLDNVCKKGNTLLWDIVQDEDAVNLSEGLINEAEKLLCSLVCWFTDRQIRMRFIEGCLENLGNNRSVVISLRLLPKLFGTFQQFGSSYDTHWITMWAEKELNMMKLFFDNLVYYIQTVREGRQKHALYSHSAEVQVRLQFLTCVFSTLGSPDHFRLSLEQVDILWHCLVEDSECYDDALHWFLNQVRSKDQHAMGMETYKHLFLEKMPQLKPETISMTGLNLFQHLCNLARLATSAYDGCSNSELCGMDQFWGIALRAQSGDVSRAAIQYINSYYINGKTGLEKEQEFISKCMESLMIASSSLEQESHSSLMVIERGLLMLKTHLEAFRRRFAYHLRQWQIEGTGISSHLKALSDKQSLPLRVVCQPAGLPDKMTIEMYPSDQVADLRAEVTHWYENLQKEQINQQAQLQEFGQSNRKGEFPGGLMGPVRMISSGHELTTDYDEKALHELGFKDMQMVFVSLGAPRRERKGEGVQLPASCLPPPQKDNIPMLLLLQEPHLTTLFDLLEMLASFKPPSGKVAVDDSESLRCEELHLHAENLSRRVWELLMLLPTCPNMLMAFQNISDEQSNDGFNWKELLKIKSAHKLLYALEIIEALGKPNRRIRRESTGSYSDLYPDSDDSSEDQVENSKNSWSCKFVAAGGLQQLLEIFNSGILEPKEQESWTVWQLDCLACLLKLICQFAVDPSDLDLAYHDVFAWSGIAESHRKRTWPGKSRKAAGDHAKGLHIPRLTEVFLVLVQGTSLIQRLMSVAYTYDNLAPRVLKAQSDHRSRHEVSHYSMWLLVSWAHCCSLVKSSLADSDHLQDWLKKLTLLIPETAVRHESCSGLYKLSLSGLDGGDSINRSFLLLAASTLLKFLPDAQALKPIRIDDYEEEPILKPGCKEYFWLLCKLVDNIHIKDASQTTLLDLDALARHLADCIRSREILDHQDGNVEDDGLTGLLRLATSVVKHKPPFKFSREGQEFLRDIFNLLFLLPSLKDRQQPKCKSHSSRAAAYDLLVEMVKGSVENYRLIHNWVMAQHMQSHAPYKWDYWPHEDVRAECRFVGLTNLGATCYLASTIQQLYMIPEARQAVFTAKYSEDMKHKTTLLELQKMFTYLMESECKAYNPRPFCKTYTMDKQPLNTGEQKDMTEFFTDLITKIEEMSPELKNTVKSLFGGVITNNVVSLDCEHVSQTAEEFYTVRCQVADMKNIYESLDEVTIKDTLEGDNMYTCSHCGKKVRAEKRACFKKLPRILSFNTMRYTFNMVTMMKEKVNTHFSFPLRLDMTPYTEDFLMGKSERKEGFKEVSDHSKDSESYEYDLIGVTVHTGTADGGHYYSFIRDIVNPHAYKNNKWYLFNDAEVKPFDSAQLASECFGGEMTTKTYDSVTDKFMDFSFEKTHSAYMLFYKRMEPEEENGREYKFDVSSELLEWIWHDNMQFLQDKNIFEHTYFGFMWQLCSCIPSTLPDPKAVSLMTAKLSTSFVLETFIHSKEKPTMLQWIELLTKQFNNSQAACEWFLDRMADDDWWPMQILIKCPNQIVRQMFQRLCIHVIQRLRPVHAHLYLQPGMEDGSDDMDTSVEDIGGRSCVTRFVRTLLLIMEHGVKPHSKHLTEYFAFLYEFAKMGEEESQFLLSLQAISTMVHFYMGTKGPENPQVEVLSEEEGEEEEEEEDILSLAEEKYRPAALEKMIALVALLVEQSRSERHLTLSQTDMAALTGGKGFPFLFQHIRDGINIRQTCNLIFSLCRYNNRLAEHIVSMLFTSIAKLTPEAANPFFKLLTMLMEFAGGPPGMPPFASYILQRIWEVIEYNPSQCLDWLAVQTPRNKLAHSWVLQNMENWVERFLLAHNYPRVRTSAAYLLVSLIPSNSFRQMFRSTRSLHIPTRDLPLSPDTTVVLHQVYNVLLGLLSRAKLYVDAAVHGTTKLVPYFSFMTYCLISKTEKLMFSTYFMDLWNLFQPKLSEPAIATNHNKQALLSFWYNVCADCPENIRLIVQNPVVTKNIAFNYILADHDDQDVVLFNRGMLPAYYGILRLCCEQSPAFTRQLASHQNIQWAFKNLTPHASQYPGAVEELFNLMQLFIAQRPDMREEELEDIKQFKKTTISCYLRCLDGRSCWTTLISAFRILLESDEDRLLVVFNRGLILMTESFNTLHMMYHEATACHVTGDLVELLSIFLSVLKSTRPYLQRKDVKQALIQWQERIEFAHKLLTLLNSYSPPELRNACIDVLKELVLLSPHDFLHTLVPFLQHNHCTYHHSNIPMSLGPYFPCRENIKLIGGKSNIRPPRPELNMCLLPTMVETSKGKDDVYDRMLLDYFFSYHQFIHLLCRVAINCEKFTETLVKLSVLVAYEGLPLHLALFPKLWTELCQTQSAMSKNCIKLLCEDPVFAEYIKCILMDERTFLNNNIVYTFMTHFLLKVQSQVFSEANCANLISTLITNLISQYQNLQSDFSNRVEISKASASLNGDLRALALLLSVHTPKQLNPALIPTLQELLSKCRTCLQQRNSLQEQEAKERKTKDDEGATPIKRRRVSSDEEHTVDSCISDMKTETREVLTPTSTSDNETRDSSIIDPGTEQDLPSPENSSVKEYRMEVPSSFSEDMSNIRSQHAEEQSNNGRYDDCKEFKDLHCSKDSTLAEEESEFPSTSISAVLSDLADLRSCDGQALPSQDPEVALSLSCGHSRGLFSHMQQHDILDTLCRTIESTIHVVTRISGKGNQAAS

Cl.O=C(CCl)NCc1ccnc(Oc2ccccc2F)c1
inactive: [1] -0.267 | [2] 0.0203 | [3] -0.00457 | [4] 0.295 | [5] -0.0201

Reference: the supplement of paper PMC11732987, “Enantioselective OTUD7B fragment discovery through chemoproteomics screening and high-throughput optimisation” (Communications Chemistry, 2025)
